# Bioassay records deposited in PubChem BioAssay by several laboratories.
# Sampled rows, rich in hits. Any-hit rate of the full collection: about 4.2%.
# DAX1 StAR inh: DAX1 (NR0B1) inhibitors on StAR promoter, primary screen, cell-based, luminescence, SF-1 (NR5A1), full-length DAX-1 | HEK293T StAR-luciferase reporter, SF-1/DAX-1 repression relief | 370,000 tested, 1.1% active | AID 652010, 2013 | inhibition, % at 6.8 µM;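 active means inhibition above the mean over all tested compounds plus 3 SD, cut at about 3.6% in these data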;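 further: 0% = DAX-1 cells with DMSO and 100% = cells lacking DAX-1 with DMSO; higher inhibition means more luminescence from relief of DAX-1 repression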
# ssDAF12 agonist: S. stercoralis DAF-12 nuclear receptor activators, primary screen, cell-based, luminescence, HEK293, GRIP1 co-expression, lit1-tk-luc. HEK293 ssDAF-12/GRIP1 lit1-tk-luc reporter; % of 3 µM dafachronic acid response. activation, % at 6.8 µM. 370,000 tested, 1% active. AID 652126, 2013;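 active means activation above the mean over all tested compounds plus 3 SD, cut at about 0.9% in these data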;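 further: 0% = DMSO-only wells and 100% = 3 µM delta7-dafachronic acid wells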
# hgDAF-12 ag: H. glycines DAF-12 receptor agonists, primary screen, cell-based, luminescence, HEK293, GAL4 fusion, UAS-luciferase; 370,000 tested, 1.8% active; activation, % at 6.8 µM; HEK293 GAL4-hgDAF12 UAS-luciferase reporter, agonist luminescence; normalized to butyrate control;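 active means activation above a cutoff set at the mean of all screened compounds plus 3 SD, cut at about 10% in these data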;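 further: 0% = DMSO wells and 100% = sodium butyrate wells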
# esBAF inh: Bmi1 luciferase reporter increase in mESCs, primary screen, esBAF inhibitor project, mouse ES cells, Bmi1 luciferase knock-in, single point. 24 h; 100% = twice the neutral-well signal. reporter increase, % at 12.5 µM. 350,000 tested, 2% active. AID 602393, 2012; in the data active means activation above about 40%; inconclusive means no clear call, values can overlap the other calls;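 further: 0% = median of the plate's neutral control wells and 100% = double that signal; a rise in the Bmi1 reporter signal indicates esBAF inhibition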
# Wnt act: Wnt/beta-catenin pathway activators, primary screen, cell-based, plate reader, single point. Wnt/beta-catenin reporter cell assay, activator. activation, % at 9.35 µM. AID 743398, 2014. 300,000 tested, 1.2% active; in the data active means activation above about 30%, passing the limit was not always enough; inconclusive means no clear call, values can overlap the other calls;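 further: 0% = neutral control wells and 100% = positive control wells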
# hcDAF-12 act: H. contortus DAF-12 nuclear receptor activators, primary screen, cell-based, luminescence, HEK293, lit1-tk-luc reporter; 370,000 tested, 1.4% active; activation, % at 6.8 µM; AID 652067, 2013; HEK293 hcDAF-12 lit1-tk-luc reporter; 0% DMSO, 100% Δ7-dafachronic acid;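 active means activation above the mean of all tested compounds plus 3 SD, cut at about 5.5% in these data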;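 further: 100% = response to 3 µM Δ7-dafachronic acid high control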
# DAX1 conf: DAX1 (NR0B1) inhibitors relieving SF-1 repression, confirmation, cell-based, luminescence, HEK293T, full-length DAX-1, SF-1 activated StAR promoter | shares compounds with DAX1 StAR inh | HEK293T StAR-promoter luciferase reporter, SF-1/DAX-1 repression | 2,400 tested, 87% active | inhibition, % at 6.8 µM;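 active means inhibition above the average of every tested compound plus 3 SD, cut at about 3.8% in these data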;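 further: 0% = DAX-1 cells with DMSO and 100% = no DAX-1 control cells with DMSO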
# Target sequence (P51843 whole entry, looked up): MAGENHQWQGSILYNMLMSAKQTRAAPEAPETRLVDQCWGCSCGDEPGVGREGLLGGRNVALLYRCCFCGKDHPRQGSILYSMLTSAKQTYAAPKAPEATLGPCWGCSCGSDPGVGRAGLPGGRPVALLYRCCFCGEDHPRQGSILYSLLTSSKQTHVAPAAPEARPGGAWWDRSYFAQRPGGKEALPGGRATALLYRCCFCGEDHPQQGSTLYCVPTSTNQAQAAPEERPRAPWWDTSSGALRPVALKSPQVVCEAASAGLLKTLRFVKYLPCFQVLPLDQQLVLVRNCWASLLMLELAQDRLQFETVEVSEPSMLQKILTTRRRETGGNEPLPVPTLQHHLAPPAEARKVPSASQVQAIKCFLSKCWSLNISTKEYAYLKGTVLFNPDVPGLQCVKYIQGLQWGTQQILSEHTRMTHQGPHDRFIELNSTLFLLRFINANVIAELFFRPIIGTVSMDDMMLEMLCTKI
# SF1 mutant ctr: StAR reporter signal changes without DAX1, counter-screen for DAX1 inhibitor project, cell-based, luminescence, AF-2 mutant SF-1, transactivation; shares compounds with DAX1 StAR inh; HEK293 StAR-luciferase, SF-1 AF2 mutant; inhibition, % at 6.8 µM; 2,400 tested, 78% active;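 active means inhibition above the mean of all tested compounds plus 3 SD, cut at about 3% in these data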;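 further: 0% = DAX-1 transfected cells with DMSO and 100% = cells without DAX-1 with DMSO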
# LXRb hcDAF ctr: LXR agonists, Gal4 luciferase reporter, confirmation, counter-screen for hcDAF-12 agonist project, cell-based, luminescence, HEK293, H. contortus campaign | HEK293 Gal4-LXR tk-luc reporter, 24 h; normalized: DMSO 0%, positive control 100% | shares compounds with hcDAF-12 act | 3,400 tested, under 10 active | activation, % at 6.8 µM | AID 743027, 2013;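 active means mean percent activation of the reporter above a cutoff set as the average over tested compounds plus their standard deviation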
# hcDAF12 ag: H. contortus DAF-12 receptor agonists, confirmation, cell-based, luminescence, HEK293, lit1-tk-luc, triplicate; shares compounds with hcDAF-12 act; HEK293 hcDAF-12 lit1-tk-luc reporter; % of Δ7-dafachronic acid response; activation, % at 6.8 µM; 3,400 tested, 61% active;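 active means mean activation across triplicate tests above the threshold derived from the earlier primary screen, cut at about 5.5% in these data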;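 further: 0% = DMSO only wells and 100% = 3 µM Δ7-dafachronic acid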
# hgDAF12 conf: H. glycines DAF-12 receptor agonists, confirmation, cell-based, luminescence, HEK293, GAL4-LBD fusion; activation, % at 6.8 µM; HEK293 GAL4-hgDAF12 luciferase reporter, agonist mode; percent of butyrate response; shares compounds with hgDAF-12 ag; 3,300 tested, 80% active;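 active means mean activation over triplicate wells above the hit cutoff derived from the earlier primary screen, cut at about 11% in these data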;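 further: 0% = DMSO low control and 100% = 2 mM sodium butyrate high control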
# LXR ag 2: LXR agonists, Gal4 luciferase reporter, confirmation, counter-screen for hgDAF-12 agonist project, cell-based, luminescence, HEK293, H. glycines campaign; shares compounds with hgDAF-12 ag; 24 h; activation, % at 6.8 µM; 3,300 tested, under 10 active; AID 743051, 2013;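 active means mean activation of the triplicate above a set limit carried over from the primary screen, none filed active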
# Active calls of the source: *; ? = inconclusive; . = no result shown.
SMILES,DAX1 StAR inh,ssDAF12 agonist,hgDAF-12 ag,esBAF inh,Wnt act,hcDAF-12 act,DAX1 conf,SF1 mutant ctr,hgDAF12 conf,LXR ag 2,others
O=C(Nc1ccc(SC(F)(F)F)cc1)c1ccccn1,6.1*,1.1*,22*,-21,5,8.4*,15*,3,20*,1,LXRb hcDAF ctr=2;hcDAF12 ag=11*
Cc1cccc(-n2ncc3c(NC(C)C)ncnc32)c1,6.6*,0,17*,7,19,1,11*,8.2*,18*,1,
Cc1ccc2nc(-c3ccc(NC(=O)COC(=O)c4cncc(Br)c4)cc3)sc2c1,5.7*,1.6*,13*,-61,?,9.5*,17*,7.5*,.,.,LXRb hcDAF ctr=2;hcDAF12 ag=12*
Cc1ccc2nc(NC(=O)c3ccc4ncsc4c3)sc2c1,6.2*,0,15*,33,22,4,11*,7.1*,13*,1,
CCOc1ccc2oc(C(=O)Nc3cc(C)ccn3)c(C)c2c1,13*,0,14*,6,42*,3,11*,5.0*,17*,1,
CCOc1ccc(-c2ccc(SCC)nn2)cc1,7.9*,0,24*,-27,6,5,14*,6.7*,19*,1,
C/C(=N\NC(=O)c1sccc1C)c1ccncc1,18*,1.1*,20*,.,18,9.1*,4.9*,2.9*,14*,1,LXRb hcDAF ctr=1;hcDAF12 ag=2
C[C@@H]1CN([C@@H](C)CO)C(=O)Cc2cc(NC(=O)C3CCCCC3)ccc2O[C@H]1CN(C)C(=O)Nc1ccc(F)cc1,.,.,.,-7,.,.,.,.,.,.,
COc1ccc2[nH]c3c(c2c1)CCN1C(=O)C(CC(=O)NCCCN(C)C)C[C@H](C(=O)N2CCCCC2)[C@@]31CCc1ccccc1 (stereo partly specified),0,-1,-1,8,-2,0,.,.,.,.,
Cc1noc(C)c1S(=O)(=O)Nc1ccc2c(c1)C(=O)N([C@H](C)CO)C[C@H](C)[C@H](CN(C)Cc1ccncc1)O2,.,.,.,5,.,.,.,.,.,.,
COc1ccc(/C=C/c2nc(-c3ccccc3O)n[nH]2)cc1,4.6*,0,20*,.,38*,6.5*,14*,8.4*,18*,0,
CCCC(=O)Nc1ccc2c(c1)C(=O)N(C)[C@@H]1CC[C@@H](CC(=O)NCC3CC3)O[C@@H]1CO2,.,.,.,-6,.,.,.,.,.,.,
Cc1ccc(OCC(=O)O/N=C(\N)c2cccnc2)cc1,-1,-1,6,.,14,0,.,.,.,.,
Cc1ccc2nc(-c3ccc(NC(=O)COC(=O)c4ccc(Br)o4)cc3)sc2c1,6.6*,3.0*,28*,.,.,18*,9.7*,4.2*,24*,1,LXRb hcDAF ctr=2;hcDAF12 ag=13*
Cc1cc(-c2ccc(F)cc2)nc2cc(C(N)=O)nn12,-1,-1,1,.,.,-3,.,.,.,.,
O=C(C[C@@H]1CC[C@H](NC(=O)Nc2ccc3c(c2)OCO3)[C@@H](CO)O1)NCc1ccccc1,.,.,.,-4,.,.,.,.,.,.,
Cc1noc(C)c1NC(=O)N[C@@H]1C=C[C@H](CC(=O)NCCCN(C)C)O[C@@H]1CO,.,.,.,-4,.,.,.,.,.,.,
COc1ccccc1NC(=O)c1ccc2snnc2c1,0,-2,1,21,-1,-2,.,.,.,.,
Cc1ccsc1/C=N/NC(=O)Nc1ccccc1,5.8*,1.1*,17*,.,16,4,11*,6.9*,17*,1,
COc1ccc(S(=O)(=O)Nc2ccc3c(c2)C(=O)N([C@H](C)CO)C[C@@H](C)[C@H](CN(C)C(=O)Nc2ccc(F)cc2)OCCCC[C@@H](C)O3)cc1,.,.,.,3,.,.,.,.,.,.,
O=C(C[C@H]1C[C@@H]2c3cc(NC(=O)c4cccnc4)ccc3O[C@@H]2[C@H](CO)O1)NCc1cccnc1,.,.,.,0,.,.,.,.,.,.,
N/C(=N\OC(=O)/C=C/c1ccccc1)c1ccccn1,5.9*,1,13*,-59,28,7.0*,11*,6.6*,14*,1,LXRb hcDAF ctr=1;hcDAF12 ag=3
Cc1cc(C)n2c(Nc3ccc4c(c3)OCCO4)c(-c3ccc(C)o3)nc2n1,5.7*,0,13*,83*,24,6.9*,-1,-1,9,1,LXRb hcDAF ctr=0;hcDAF12 ag=1
COc1ccccc1NC(=O)N(C)C[C@H]1Oc2ncc(C#CC(C)C)cc2C(=O)N([C@@H](C)CO)C[C@@H]1C,.,.,.,1,.,.,.,.,.,.,
O=C(C[C@@H]1CC[C@H]2[C@@H](COC[C@H](O)CN2C(=O)Nc2cc(Cl)cc(Cl)c2)O1)NCC1CCCCC1,.,.,.,-7,.,.,.,.,.,.,
C[C@@H]1CN([C@@H](C)CO)C(=O)Cc2cc(NC(=O)Cc3ccccc3)ccc2O[C@H]1CN(C)S(=O)(=O)c1cccs1,.,.,.,-3,.,.,.,.,.,.,
CCCN1C[C@H](C)[C@H](OC)CN(C)C(=O)c2cc(NC(=O)NC3CCCCC3)ccc2OC[C@H]1C,.,.,.,1,.,.,.,.,.,.,
